The whole screen tested about 360,000 compounds, of which about 17,000 (4.7%) were called active. Another 5% or so got no clear call; they are omitted. Rule as the data show it: active = activity change below about -50%; inconclusive = mostly about -30% to -49%; inactive = weaker than that. Only a selection was taken, and actives are over-represented in it overall.
Experiment: qHTS for Inhibitors of Inflammasome Signaling: IL-1-beta AlphaLISA Primary Screen
Conditions: THP-1 LPS/ATP IL-1B secretion, 16 h; at 57.5 µM, stronger effect = lower value
How it was run: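 Secreted IL-1B measured by AlphaLISA bead assay after 16 h compound exposure of THP-1 cells; compounds (final up to 57.5 uM) added 1 h before LPS (250 ng/mL) and ATP (1.25 mM) stimulation; lower signal means less secretion.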
% is scaled to controls: 0 for no effect and ±100 for the full control effect.

| Compound | activity change |
| --- | --- |
| O=C(NCc1cccnc1)c1cccc(-c2cc3ccccc3oc2=O)c1 | -3.38% (inactive) |
| CS(=O)(=O)N1CCc2nc(-c3ccccc3)sc2C1 | 54.3% (inactive) |
| CCCN1CCn2c3c(c4cc(Br)ccc42)CCCC31 (stereo not given) | 42.1% (inactive) |
| CCOC(=O)C1CCCN(C(=O)c2ccc(N(C)C)cc2)CC1 (stereo not given) | 14.2% (inactive) |
| O=C(CC1NCCc2ccccc21)Nc1cccc(Cl)c1 (stereo not given) | -29.8% (inactive) |
| COc1ccc(-c2oc(/N=C/N3CCCC3)c(C#N)c2-c2ccc(OC)cc2)cc1 | -12.8% (inactive) |
| CCCCn1c(N)c(N(CC(C)C)C(=O)c2ccc(-n3c(C)ccc3C)cc2)c(=O)[nH]c1=O | -61.6% (active) |
| COc1ccc(Cl)cc1C=CC=NNC(=O)c1ccncc1 | -5.27% (inactive) |
| O=C(NNC(=O)c1ccccc1O)c1ccccc1O | 67.1% (inactive) |
| O=C(Nc1ccccc1)Oc1cccc2cccnc12 | -91.6% (active) |
| COc1ccc(CCc2nnc(CCC(=O)NCc3cnn(-c4ccccc4C)c3)o2)cc1 | 0% (inactive) |
| Cc1cccc(C(=O)Nc2ccc(CC(=O)O)cc2)c1 | 0% (inactive) |
| Cc1ccsc1CNn1cnnc1SCc1ccccc1F | -6.1% (inactive) |
| COC1=CC(=O)OC(C)(c2ccccc2)C1 (stereo not given) | 9.74% (inactive) |
| O=C(NCc1cccc(C(F)(F)F)c1)c1cccc(S(=O)(=O)N2CCN(Cc3ccccc3)CC2)c1 | 0% (inactive) |
| Cc1cccc(C)c1NC(=O)COC(=O)c1ccccc1O | 12.4% (inactive) |
| S=C(NC1CCCCC1)NN1CCOCC1 | 31.1% (inactive) |
| CC1(C(=O)NCc2ccccc2)CSCC(=O)N1CCCN1CCOCC1 (stereo not given) | 16.7% (inactive) |
| CS(=O)(=O)N(CC(=O)N1CCN(Cc2ccccc2)CC1)c1ccc2c(c1)OCCO2 | -2.68% (inactive) |
| Nc1scc(-c2ccncc2)c1Cl | -0.276% (inactive) |
| CCOC(=O)Nc1ccc(NC(=O)OCC)cc1 | 0.929% (inactive) |
| O=C(OCc1ccccc1)N1CCC2CC1c1cc(N3CCN(S(=O)(=O)c4cc(Cl)cc(Cl)c4)CC3)ccc12 (stereo not given) | 21.9% (inactive) |
| COc1ccc(OC(C)C(=O)Nc2cccnc2)cc1 (stereo not given) | -0.423% (inactive) |

| Compound | activity change |
| --- | --- |
| O=C(c1ccc(Cl)cc1)c1ccc(OCC(O)CN2CCCCC2)cc1 (stereo not given) | -52.5% (active) |
| Cc1cc(Cl)ccc1OCc1nc(-c2ccncc2)no1 | -55.8% (active) |
| CCS(=O)(=O)Nc1cccc(-c2cc(-c3ccccc3)c3cc(C)ccc3n2)c1 | -99.4% (active) |
| Cc1cc(Br)ccc1NC(=S)NC1CCCC1 | 0.7% (inactive) |
| O=[N+]([O-])c1ccc(COc2ccccc2CN2CCOCC2)cc1 | -17.6% (inactive) |
| CCn1ccnc1CN(C)Cc1nc(-c2ccc3c(c2)OCO3)no1 | 1.77% (inactive) |
| O=C(COC(=O)c1cc[n+]([O-])cc1)Nc1ccc(Cl)c(C(F)(F)F)c1 | 14.3% (inactive) |
| CCOC(=O)c1cnn(Cc2ccccc2Cl)c1N | 0.436% (inactive) |
| COc1nnc(-c2ccc(C)c(S(=O)(=O)N(C)C)c2)c2ccccc12 | -11.4% (inactive) |
| COc1cccc(-c2sc3ccc(OC)cc3c2-c2ccc(OCCN3CCCCC3)cc2)c1 | -3.91% (inactive) |
| CCCc1cc(=O)oc2c(C)c(OC(C)C(=O)NCC(O)c3ccccc3)ccc12 (stereo not given) | -14.8% (inactive) |
| CCC(C)CN1C(=O)CN(S(C)(=O)=O)CC1(C)C(=O)Nc1ccc2c(c1)OCCO2 (stereo not given) | -19.9% (inactive) |
| Oc1ccccc1-c1cc(-c2ccc(Cl)cc2)n[nH]1 | -71.3% (active) |
| COc1ccc(Cl)cc1NC(=O)CN(C)C(=O)c1cn(-c2ccccc2)nc1-c1cccs1 | -15.3% (inactive) |
| COc1cc(CN2CCNC(=O)C2CC(=O)NCCc2ncccc2C)cc(OC)c1 (stereo not given) | 16.2% (inactive) |
| CN(CC(=O)Nc1c(Cl)cccc1Cl)C(=O)CNC(=O)C1CCCCC1 | inactive |
| CCc1nc2c(OCC(N)=O)cccn2c1N(C)C(=O)c1ccc(OC)cc1 | 3.49% (inactive) |
| N#CCSc1nc2c(c(=O)n1Cc1ccccc1)C1(CCCC1)Cc1ccccc1-2 | 4.25% (inactive) |
| CCc1ccc(NC(=O)Nc2ccncc2)cc1 | -73.4% (active) |
| CCc1nc(C)cn1S(=O)(=O)c1cc([N+](=O)[O-])ccc1Cl | -82.5% (active) |
| CN(C(=O)c1cccc(NC(=O)Cc2ccc(NC(=O)C3CCCN(C(=O)C4CC4)C3)cc2)c1)C1CC1 (stereo not given) | 54.5% (inactive) |
| Cc1nn(C)c(Cl)c1CN1CCC(n2nccc2NC(=O)C2CCCC2)CC1 | 22.9% (inactive) |
| Cc1ccsc1/C=C1\SC(N2CCOCC2)=NC1=O | -26% (inactive) |

| Compound | activity change |
| --- | --- |
| CCCc1c(C)nc2scc(-c3ccc(Cl)cc3)n2c1=O | 26.4% (inactive) |
| COc1cccc(C(O)Cc2nc3ccccc3n2C)c1OC (stereo not given) | 11.4% (inactive) |
| CC(C)(C)c1ccc(/C=C2\SC(=O)N=C2N)cc1 | 3.39% (inactive) |
| COc1ccc(/C=C2/C(=O)OCc3cc(OC)c(OC)cc32)c(OC)c1 | -74.3% (active) |
| O=C1NC[C@H](CCCCN2C[C@H](Cc3ccc(O)cc3)N(CC3CCCCC3)C(=O)C2=O)N(CCc2ccccc2)C1=O | 4.81% (inactive) |
| COc1cccc2cc(C(=O)N(C)C)c(=O)oc12 | -12.7% (inactive) |
| CCCc1nn2c(=O)cc(CSCC(=O)Nc3cccc(C)c3)nc2s1 | 19.5% (inactive) |
| O=C1/C(=C\c2ccc([N+](=O)[O-])cc2)CS(=O)(=O)C/C1=C/c1ccc([N+](=O)[O-])cc1 | -99.9% (active) |
| O=C(NCCCO)c1cc2c([nH]c3ccccc32)c(-c2ccc(F)cc2)n1 | -65.7% (active) |
| CN(C)C(CNC(=O)c1cccc(S(=O)(=O)N2CCc3ccccc3C2)c1)c1ccccc1 (stereo not given) | -16.7% (inactive) |
| CC(=O)Nc1ccc(S(=O)(=O)NCC(=O)OCc2cc(=O)oc3ccc4ccccc4c23)cc1 | -58.2% (active) |
| Cc1cccc(C)c1NC(=O)C(c1ccc(C(F)(F)F)cc1)n1c(=O)c(-c2ccco2)nc2ccccc21 (stereo not given) | -1.25% (inactive) |
| O=S(=O)(Cc1cc(Cl)nc(-c2cccnc2)n1)c1ccccc1 | -98.6% (active) |
| C=CCc1cc(C)ccc1OCCCn1ccnc1 | -24.1% (inactive) |
| O=S1(=O)CC(N2CCC(Cc3ccccc3)CC2)CN1Cc1ccccc1 (stereo not given) | 21.9% (inactive) |
| CC(C)C[C@H](NC(=O)N1CC(=O)Nc2ccccc21)C(=O)N[C@H](Cc1ccccc1)C(=O)O | 4.57% (inactive) |
| CC(=NC1CCN(Cc2ccccc2)CC1)c1c(O)[nH]c(=O)[nH]c1=O | 4.26% (inactive) |
| O=C1[C@@H](c2ccccc2)[C@@H](c2ccccc2)N1c1cccnc1 | -68.8% (active) |
| COc1ccc(NC(=O)C2(C)Cc3c(-c4ccc(C(N)=O)cc4)ccnc3O2)cc1 (stereo not given) | 0% (inactive) |
| O=C(c1ccc2c(c1)C(=O)N(Cc1ccncc1)C2=O)N1CCN(S(=O)(=O)c2ccc(OC(F)(F)F)cc2)CC1 | 8.07% (inactive) |
| CCOC(=O)[C@]12CCCC=C1N(CCC1=CCCCC1)C(=O)[C@H](CC(=O)NCCCCc1ccccc1)C2 | -17.5% (inactive) |
| CCCCN1CC(COc2ccccc2)Oc2cccc(F)c2S1(=O)=O (stereo not given) | -1.95% (inactive) |
| S=C(NCc1cccnc1)Nc1ccc(Cl)cc1Cl | 11% (inactive) |

| Compound | activity change |
| --- | --- |
| Cc1cc(C)n(-c2nc(C(F)(F)F)nc3ccccc23)n1 | 21.5% (inactive) |
| COC(C[C@@H]1O[C@@H]1C(=O)[C@H](C)OCc1ccccc1)OC | 8.19% (inactive) |
| Cc1csc(NC(=S)Nc2cccc(Cl)c2)n1 | -99.2% (active) |
| CC(C)(C)NC(=O)Cn1c(SCC(=O)Nc2nccs2)nc2ccccc21 | -11.3% (inactive) |
| CN1CCN(S(=O)(=O)c2cccc(C(=O)Nc3cccc(S(N)(=O)=O)c3)c2)CC1 | 6.7% (inactive) |
| Cn1c(=O)c2cc(NC(=O)NCCc3cccs3)ccc2n1Cc1cccc(C(F)(F)F)c1 | 1.3% (inactive) |
| Cc1cc(C)n(CC(=O)Nc2ccc([N+](=O)[O-])cc2)n1 | 15.4% (inactive) |
| CN(C)C(=O)CCc1ccc2c3c([nH]c2c1)[C@]1(CCc2ccccc2)[C@@H](C(=O)N2CCCCC2)C[C@H](CC(=O)NCCC2=CCCCC2)C(=O)N1CC3 | -14.8% (inactive) |
| CCCNC(=O)C1CC(=O)N(c2ccc(OCc3ccccc3)cc2)C1 (stereo not given) | 18% (inactive) |
| COc1cccc(N(C(=O)c2snc(C(N)=O)c2N)C(C(=O)NCC2CCCO2)c2c[nH]c3ccccc23)c1 (stereo not given) | -66.5% (active) |
| Cc1cc(OCCCCOc2ccc(C#N)cc2)ccc1[N+](=O)[O-] | 0% (inactive) |
| COCCCN1C(=O)C(CC(=O)NCc2cccs2)CC(C(=O)N2CCOCC2)=C1C (stereo not given) | -1.75% (inactive) |
| CCCOc1ccc(F)cc1-c1cc(C(=O)Nc2ccc(F)c(Cl)c2)[nH]n1 | -11.9% (inactive) |
| O=C(c1ccc(N2CCOCC2)c([N+](=O)[O-])c1)N1CCN(S(=O)(=O)c2cccs2)CC1 | -0.922% (inactive) |
| CCC(=O)Nc1ccc(Nc2nc(Cl)nc(Nc3ccc(NC(=O)CC)cc3)n2)cc1 | -8.11% (inactive) |
| CNC(=S)N1CCN(c2ccccn2)CC1 | -3.93% (inactive) |
| NC(=O)C1CCN(C(=O)c2cn(-c3ccccc3)nc2-c2cccnc2)CC1 | -2.49% (inactive) |
| CC(=O)c1c(C)[nH]c(C(=O)COC(=O)c2cccc(S(=O)(=O)N(C)c3ccccc3)c2)c1C | -12.5% (inactive) |
| CC(C(=O)NC1CCS(=O)(=O)C1)N1C(=O)/C(=C/c2ccc(Cl)cc2)SC1=S (stereo not given) | -3.39% (inactive) |
| Cc1ccc(C)c(OCCC(=O)OCC(=O)N2CCN(c3ccccc3)CC2)c1 | -2.33% (inactive) |
| S=C(NCC1CCCO1)N1CCN(c2ccc(Cl)c(Cl)c2)CC1 (stereo not given) | -64.9% (active) |

— PubChem BioAssay AID743279 (National Center for Advancing Translational Sciences (NCATS), 2014)
